Source: PubChem
A selection: hits, their analogues and other compounds. The true share with any hit is near 2.3%.
MBD2 inh: inhibitors of MBD2 binding to methylated DNA, primary screen, biochemical, TR-FRET, DNA-binding domain, human; Methyl-CpG-binding domain protein 2 (Homo sapiens), Q9UBB5; MBD2 binding to methylated oligonucleotide; inhibition, % at 4.4 µM; hit rate 0.31% among 370,000; in the data active = inhibition above about 13%
PLC-beta3 inh: human PLC-beta3 inhibitors, primary screen, biochemical, fluorescence | hit rate 0.18% among 370,000 | Purified PLC-beta3, fluorogenic substrate | inhibition, % at 12.2 µM | 1-phosphatidylinositol 4,5-bisphosphate phosphodiesterase beta-3 (Homo sapiens), Q01970; in the data active = inhibition above about 11%;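 also: 0% = median of compound wells on plate and 100% = full blocker control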
PLCg1 inh: PLC-gamma1 enzyme inhibitors, primary screen, biochemical, fluorescence, purified enzyme | fluorogenic substrate | inhibition, % at 12.2 µM | hit rate 0.84% among 370,000 | AID 720700, 2013; in the data active = inhibition above about 9.5%
Target sequence (P19174 whole entry, looked up): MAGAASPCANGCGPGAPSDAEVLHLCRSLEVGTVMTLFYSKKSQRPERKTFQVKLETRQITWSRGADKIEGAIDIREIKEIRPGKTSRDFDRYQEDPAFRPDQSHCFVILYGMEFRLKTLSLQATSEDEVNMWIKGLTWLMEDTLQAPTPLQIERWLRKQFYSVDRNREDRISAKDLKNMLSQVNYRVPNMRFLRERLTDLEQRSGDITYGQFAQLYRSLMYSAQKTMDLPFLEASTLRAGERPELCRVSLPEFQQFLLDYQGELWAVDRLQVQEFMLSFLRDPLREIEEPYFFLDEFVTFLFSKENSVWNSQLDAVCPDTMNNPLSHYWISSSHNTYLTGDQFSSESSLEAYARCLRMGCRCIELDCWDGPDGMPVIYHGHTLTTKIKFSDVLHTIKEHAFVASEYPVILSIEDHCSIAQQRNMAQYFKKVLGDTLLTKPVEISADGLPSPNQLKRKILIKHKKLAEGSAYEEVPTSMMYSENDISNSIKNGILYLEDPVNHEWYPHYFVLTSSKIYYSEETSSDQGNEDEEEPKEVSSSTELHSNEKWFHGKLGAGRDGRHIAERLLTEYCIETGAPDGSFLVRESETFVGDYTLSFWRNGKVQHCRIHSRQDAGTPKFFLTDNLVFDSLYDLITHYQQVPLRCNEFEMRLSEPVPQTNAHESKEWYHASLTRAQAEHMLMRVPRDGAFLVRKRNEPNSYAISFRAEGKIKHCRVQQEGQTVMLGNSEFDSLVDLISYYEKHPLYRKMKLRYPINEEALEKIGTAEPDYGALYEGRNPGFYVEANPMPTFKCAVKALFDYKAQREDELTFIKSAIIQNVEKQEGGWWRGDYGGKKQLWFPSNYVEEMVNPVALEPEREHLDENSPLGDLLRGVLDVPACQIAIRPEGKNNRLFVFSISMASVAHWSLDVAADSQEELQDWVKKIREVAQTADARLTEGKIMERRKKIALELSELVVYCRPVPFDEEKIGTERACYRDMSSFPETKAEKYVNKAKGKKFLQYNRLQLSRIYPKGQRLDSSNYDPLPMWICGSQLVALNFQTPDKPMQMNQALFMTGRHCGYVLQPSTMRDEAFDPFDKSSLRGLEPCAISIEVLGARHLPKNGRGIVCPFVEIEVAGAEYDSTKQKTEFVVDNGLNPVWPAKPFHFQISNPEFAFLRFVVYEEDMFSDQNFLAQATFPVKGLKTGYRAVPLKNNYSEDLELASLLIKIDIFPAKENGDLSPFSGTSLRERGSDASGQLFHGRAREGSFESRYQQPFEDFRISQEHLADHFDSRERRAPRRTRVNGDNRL
UHRF1 MBD2 ctr: UHRF1 methylated DNA binding inhibitors, primary screen, counter-screen for MBD2 inhibitor project, biochemical, TR-FRET, human UHRF1, single concentration; UHRF1 binding to methylated oligo; AID 687016, 2013; inhibition, % at 4.4 µM; hit rate 0.75% among 370,000; in the data active = inhibition above about 21%;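 also: UHRF1 SRA domain binding a hemimethylated CpG hairpin DNA probe; 0% = median of test compound wells and 100% = reference inhibitor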
LEDGF integ inh: blockers of LEDGF/p75-dependent integrase strand transfer – biochemical, TR-FRET, high throughput, primary screen | HIV-1 integrase (with human LEDGF/p75) | TR-FRET IN-LEDGF/p75 DNA integration, Eu/Cy5 | inhibition, % at 3.7 µM | hit rate 0.64% among 370,000 | AID 743269, 2014;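 active = inhibition above the screen-wide mean plus 3 SD, cut at about 13% in these data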;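 also: signal is the Cy5 over europium emission ratio at 671 and 618 nm; 0% = plate median of compound wells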
The depositor's hits bear a star; i = inactive.

SMILES | MBD2 inh | PLC-beta3 inh | PLCg1 inh | UHRF1 MBD2 ctr | LEDGF integ inh
COc1ccccc1NC(=S)NC(=O)c1c(-c2ccccc2Cl)noc1C | 2 | -3 | 1 | 24* | 0
CCOC(=O)C1=C(COC(=O)COc2ccc(C#N)cc2)NC(=O)NC1C (configuration not stated) | 11 | -2 | 2 | 22* | 8
CCC(C)n1c(SC(C)C#N)nc2ccccc2c1=O (configuration not stated) | -1 | 0 | -2 | 28* | -1
COC(=O)[C@]12C[C@H](CC(=O)N3CCN(C(=O)C4CC4)CC3)C(=O)N(Cc3cccc4ccccc34)C1=C[C@H](C1CCCC1)O[C@@H]2C | -5 | 4 | 3 | 0 | -3
COc1ccc(Cn2c(C)nc3c(c2=O)c2nc4ccccc4nc2n3Cc2ccco2)cc1 | 18* | -66 | -30 | 17 | 14*
COc1ccc(-n2c(C)cc(C=O)c2C)cc1Cl | -1 | 3 | 0 | 0 | 1
Cc1ccc(S(=O)(=O)/N=C2\SC(CC(=O)Nc3ccc(F)cc3)C(=O)N2c2ccccc2)cc1 (configuration not stated) | -6 | 11* | 7 | -7 | 3
N#CCC[C@H]1CC[C@]2(CCCN(Cc3cccc4ccccc34)C2)O1 | -2 | 2 | -1 | -2 | -1
Oc1ccc2ccccc2c1C=NC12CN3CCN(CN(C3)C1)C2 | -5 | -13 | -6 | -2 | 24*
COc1ccc2c(C(c3ccccc3O)C3CCCN3S(=O)(=O)c3ccc(C)cc3)cn(C)c2c1 (configuration not stated) | 3 | -1 | 5 | 4 | -5
COc1ccc(OC)c(/C=N/NC(=O)c2ccc(N(C)S(=O)(=O)c3ccccc3)cc2)c1 | 5 | -88 | -87 | 2 | 2
c1ccc2c(c1)ccn1c(Cc3ccsc3)c(C3CCCCC3)nc21 | 6 | -37 | -27 | 21* | 3
Cc1cccc(C(O)c2ncc(-c3ccc4ccccc4c3)[nH]2)c1C (configuration not stated) | 4 | -29 | -18 | 30* | -6
C#CCN(C(=O)CC1C(=O)NCCN1C/C=C/c1ccccc1)C1CCCCC1 (configuration not stated) | 0 | -2 | -2 | 44* | -4
CN1CCN(C(=O)CSc2nc(-c3ccco3)cc(C(F)(F)F)n2)CC1 | -1 | -2 | -4 | -2 | -2
COC(=O)[C@]12C[C@H](CC(=O)NCc3cccs3)C(=O)N(CCc3ccc(OC)c(OC)c3)C1=C[C@H](C1CCCC1)O[C@@H]2C | -5 | -3 | 0 | -1 | -5
CCN(CC)CCCNc1nc(-c2ccccc2)nc2ccccc12 | 3 | -3 | -3 | 6 | -5
O=C(Nc1ccc(F)cc1F)C1CCN(c2nnc(-n3cccc3)s2)CC1 | 1 | 3 | 1 | 0 | 4
COc1ccccc1CNC(=O)c1ccc(-c2ccccc2)cc1 | 4 | -3 | -1 | 26* | -1
Cc1ccc(-c2nnc(SCC(=O)N/N=C/c3ccccc3C(=O)O)n2-c2ccc(C)cc2)cc1 | 0 | -5 | 0 | 1 | 6
C=CC[C@@H](CC(=O)N(CCO)Cc1ccccc1)C(=O)NC[C@@H](OC(=O)[C@@H](CC=C)Cc1ccc(F)cc1)c1ccccc1 | 1 | 3 | 10* | -2 | -1
Cc1ccc(NS(=O)(=O)c2ccc3c(c2)NC(=O)CCS3)c(Br)c1 | 1 | -9 | -1 | 29* | -1
COc1ccc(-c2nc3c(C)cc(Br)cn3c2Cc2cccc(Cl)c2)cc1OC | 7 | -13 | -7 | 22* | -3
O=C1NCCN(CC2CCN(CCc3ccc(Cl)c(Cl)c3)CC2)C1=O | 11 | -3 | 6 | 24* | 8
CCN(Cc1cn(Cc2ccccc2)nn1)S(=O)(=O)c1ccc(F)cc1Br | 6 | 1 | 0 | 0 | -3
SMILES | MBD2 inh | PLC-beta3 inh | PLCg1 inh | UHRF1 MBD2 ctr | LEDGF integ inh
COc1ccc(CC(=O)Oc2ccc(C)cc2Br)cc1OC | 2 | -6 | -2 | 1 | 14*
CCCN(C(=O)c1cccc(-n2cccc2)c1)c1c(N)n(Cc2ccccc2)c(=O)[nH]c1=O | 10 | -8 | 0 | 26* | 3
Cc1cc(C(=O)NP(=O)(N2CCOCC2)N2CCOCC2)c(C)n1-c1ccc(Br)cc1 | 6 | 1 | -1 | 21* | 0
CCOC(=O)CC1COc2ccccc2N1C(=O)c1cccc([N+](=O)[O-])c1 (configuration not stated) | 3 | -7 | -8 | 40* | -3
O=C(CN1CCN(c2ccccc2F)CC1)Nc1ccccc1F | 5 | 2 | 4 | 0 | 2
CCC[C@H]1[C@@H](OC(=O)NCc2ccc(Cl)c(Cl)c2)CC[C@@]23CCCN2C(=O)CCC[C@@H]13 | -1 | -4 | 2 | 2 | -4
COC(=O)[C@H]1C[C@]2(C(/C=C(\C)CCC=C(C)C)S(=O)(=O)c3ccccc3)c3ccccc3N[C@H]2N1 (some centres not stated) | 1 | 1 | -1 | 3 | -2
Cc1ccc2c(c1)N(CCC(=O)NC1CCCCC1)C(=O)CO2 | 1 | -3 | 1 | 22* | 1
O=C(O)Cc1sc(N/N=C\c2ccccc2)nc1-c1ccccc1 | 2 | -61 | -55 | -5 | 25*
O=C(CNc1cccc([N+](=O)[O-])c1)N1CCN(S(=O)(=O)c2ccc(Cl)cc2)CC1 | -5 | 12* | 1 | 1 | 4
O=C(c1cccc(C(F)(F)F)c1)c1c[nH]c(C(=O)NCC2CCCO2)c1 (configuration not stated) | 2 | -5 | -2 | 24* | 1
CCOC(=O)Cn1c(COc2ccccc2OC)[n+](C)c2ccccc21 | -2 | -8 | 4 | 0 | -4
Cc1cccc(C)c1NC(=O)C1(C)CCC(=O)N1c1cc(C(C)(C)C)nn1C (configuration not stated) | 11 | 1 | 1 | 22* | 4
O=C(c1cccs1)N1C[C@@H](O)[C@H](n2cc(C3CC3)nn2)C[C@@H]1c1ccccc1 | 0 | 5 | 2 | -2 | -2
COc1ccccc1NC(=S)NNC(=O)c1ccncc1 | 9 | -6 | -6 | 23* | -2
Cc1cc(C)cc(OC(C)CCN2CCC(C(O)(c3ccccc3)c3ccccc3)CC2)c1 (configuration not stated) | -6 | 2 | 4 | -1 | 0
O=C(CSc1nnc(-c2cccnc2)n1C1CCCCC1)N1CCCC1 | -2 | 1 | 2 | 1 | 0
CC(C(=O)N1CCc2ccccc21)N(C)CC(=O)Nc1ccccc1Cl (configuration not stated) | -2 | -5 | 3 | 33* | 1
